Ba CapD inh – Bacillus anthracis CapD inhibitors, primary screen, biochemical, fluorescence intensity. z-score (concentration not given with the values). purified CapD enzyme, fluorescence intensity read-out; hits give low values. CapD gamma-glutamyltranspeptidase (Bacillus anthracis Ames Ancestor). 140,000 compounds, 0.23% hits; in the data active means z-score mostly below about -2.9, no sharp cut-off; inactive means mostly above about -1.9
A number is an active result; - = inactive. The sample as a whole holds a higher share of hits than the screen did.

SMILES	Ba CapD inh
O=C(/C=C/c1cc2cccc3c2n(c1=O)CC3)N1CCN(Cc2ccccc2)CC1	-
O=C(NN1S(=O)(=O)c2ccccc2S1(=O)=O)c1ccc(OCc2ccccc2Br)cc1	-
CCOC(=O)c1c(NC(=O)C(C)Sc2nnc(CNC(=O)c3ccccc3F)n2C2CCCCC2)sc2c1CCC2 (configuration not stated)	-
CC(=O)Oc1cc(OC(C)=O)cc(C(=O)O)c1	-8.7
O=C(O)C1Nc2c(I)cccc2C2C=CCC12 (configuration not stated)	-8.1
COc1cc(OC)nc(-c2cccc(NC(=O)C(c3ccccc3)c3ccccc3)c2)n1	-
O=C(NN1S(=O)(=O)c2ccccc2S1(=O)=O)c1cccc(Br)c1	-3.71
O=C(Nc1ccccc1C(=O)NN1S(=O)(=O)c2ccccc2S1(=O)=O)c1ccccc1Cl	-
Cc1cc(C(=O)O)ccc1-c1ccc(/C=N/n2cnnc2)o1	-
CCCN1CCN(C(=O)c2sc3nc4n(c(=O)c3c2C)CCCC4)CC1	-
O=C1c2ccccc2C(=O)N1N1C(=O)c2ccccc2C1=O	-
CCCn1cc(SCC(=O)N2N=C(c3cccs3)CC2c2ccc(OC)cc2)c2ccccc21 (configuration not stated)	-
O=C(Nc1ccc(N2CCOCC2)cc1)Nc1ccc2nc(-c3ccco3)c(-c3ccco3)nc2c1	-
O=C(/C=C/c1ccc(Br)cc1)Nn1c(-c2cccc([N+](=O)[O-])c2)nc2ccccc2c1=O	-
CC(C)(C)c1ccc(NC(=S)NCCC(=O)O)cc1	-
COc1cc(/C=C2/SC(=S)N(CC(=O)O)C2=O)cc(OC)c1OC	-
NC(=O)c1ccccc1NC(=O)c1cccc(Br)c1	-
Cc1cc(/N=C/c2cc(C)n(Cc3ccccc3)c2C)n(CCC#N)n1	-
C=CCc1ccc(O)c(OC)c1	-10
Cc1cccc(NC(=O)C2CCCCC2)c1C(=O)O	-2.02
O=C(CCNc1ccccc1)c1ccc(Cl)s1	-
CC(=O)N(c1ccc(N(C(C)=O)S(=O)(=O)c2cccs2)cc1)S(=O)(=O)c1cccs1	-
Cc1c(C(=O)N(C)Cc2ccccc2)sc2nc3n(c(=O)c12)CCCC3	-
Clc1ccc(-c2cnc(SCc3ccc(Cl)cc3Cl)nc2)cc1	-
CC(C)NC(=S)N/N=C/c1ccco1	-4
SMILES	Ba CapD inh
CC(=O)Oc1ccc(C2Nc3c(C(=O)O)ccc([N+](=O)[O-])c3C3C=CCC32)cc1 (configuration not stated)	-2.7
CC(=O)/C(=C/Nc1ccc(I)cc1)c1ccccc1	-
Cc1nnc(NC2CCCC2)s1	-
O=C(CSc1nnc2n1CCCCC2)c1ccc(Cl)cc1	-
O=C(NC1CCCCC1)c1cc(-c2ccco2)on1	-4
Cc1cccc(NC2=NC(=S)N(c3ccc(Br)cc3)C23CCCCC3)c1	-
COC(=O)c1ccc(C(=O)OC)c(NC(=O)c2cc(-c3ccc(C)o3)nc3ccccc23)c1	-
Cc1[nH]c2ccccc2c1CN1CCN(c2ccc(F)cc2)CC1	-
CC(C)/C=N/N1C(N)=C(C#N)C(C#N)(C#N)C1C(C)C (configuration not stated)	-
CCOC(=O)c1[nH]c(C)cc1C	-
Cc1ccc(C)n1NC(=O)c1ccco1	-
N#C/C(=C\C=C\c1ccco1)C(N)=S	-12
Cc1ccc(S(=O)(=O)NC(=O)N2CCN(c3nc(C)cc(C)n3)CC2)cc1	-
CC(C)(C)c1ccc(-c2noc(-c3ccccc3S(C)(=O)=O)n2)cc1	-
Cc1cc(N2CCN(c3ccccn3)CC2)n2ncnc2n1	-
COc1cc(NC(=O)CSC2=C(C#N)C(c3ccc(C)o3)C3=C(CCCC3=O)N2)c(OC)cc1Cl (configuration not stated)	-
CN(C)N=Nc1ccc(S(=O)(=O)NC(=O)Cc2ccccc2)cc1	-
CC(C)C(C(=O)O)N1C(=O)/C(=C/c2ccccc2)SC1=S (configuration not stated)	-
CN(CCOC(=O)N1CCC2(CC1)C(=O)NCN2c1ccccc1)c1ccccc1	-
CCCCC1(C)OC(=O)C(=Cc2ccc(OCC)c(OC)c2)C(=O)O1 (configuration not stated)	-
O=C(O)c1ccc(C2Nc3ccccc3C3C=CCC32)cc1 (configuration not stated)	-7.9
CC1=C(C(=O)OCCc2ccccc2)C(c2ccc(OCc3ccccc3)cc2)NC(=O)N1 (configuration not stated)	-
O=C1CSCC(=O)N1c1cc(C(F)(F)F)cc(C(F)(F)F)c1	-
CC(Oc1cccc(Cl)c1)C(=O)O/N=C(\N)c1cccnc1 (configuration not stated)	-6
CCN(CC)CCCOc1ccc(C)cc1C	-
SMILES	Ba CapD inh
O=C1NC(=S)S/C1=C\C=C\c1ccccc1	-4
O=C(O)CCCc1ccc2c(c1)OCO2	-
COc1ccc(C(=O)n2ccc(-c3cnc(-c4ccccc4)s3)n2)cc1	-
O=C(CCC1CCCCC1)Nc1ccc(-c2cn3cccnc3n2)cc1	-4.5
O=C(ON1C(=O)CCC1=O)c1ccc(Br)o1	-5.7
COc1cc(CNc2ccc(C)cc2)ccc1O	-
O=C(NN1C(=O)/C(=C\c2cccnc2)SC1=S)c1ccccc1	-
O=C(CSc1nnc(-c2ccccc2)c(-c2ccccc2)n1)Nc1ccc(F)cc1	-
CC(C(=O)O)N1C(=O)/C(=C/c2ccccc2Cl)SC1=S (configuration not stated)	-
CSc1ncc(C(=O)NNC(=O)OCCc2ccc(Cl)cc2Cl)n1C	-
CSC(=CC(=O)c1ccc(F)cc1)SC	-
CCOC(=O)c1c(C)n(-c2ccccc2)c2c1cc(OC(=O)c1ccccc1C)c1ccccc12	-
O=C(CCSCc1ccccc1F)N1CCc2ccccc21	-
O=C1C=CC(=O)C(c2ccc(C(=O)O)cc2)=C1	-8
CCCCNC(=O)CSc1nc(NCCOC)c2ccccc2n1	-
O=c1c(CNc2ccccc2)cc2cccc3c2n1CCC3	-
O=C(O)CCN1C(=O)/C(=C/c2ccco2)SC1=S	-6.1
CC(=O)Oc1cncc(C(=O)O)c1	-
CCOC(=O)c1cnc2cc(C)nn2c1C	-
CCc1ccc(N(C)S(=O)(=O)c2ccc3[nH]cc(C(=O)N4CCCCCC4)c(=O)c3c2)cc1	-
COc1ccc(CCNC(=O)C(F)(F)F)cc1	-
CO/C(C)=C\c1sc2ccccc2[n+]1C	-
CCOC(=O)C1=C(O)/C(=C/c2ccc(OC)cc2)SC1=Nc1ccc(Cl)cc1	-
CC(=O)Oc1ccc(C2Nc3ccc(C)cc3C3C=CCC32)c(OC(C)=O)c1 (configuration not stated)	-
CC(C(=O)O)N1C(=O)/C(=C\c2ccco2)SC1=S (configuration not stated)	-4.9
SMILES	Ba CapD inh
CC(=O)Oc1ccc(-c2ccc(C(=O)O)cc2)cc1	-
O=C1NC(=S)N(c2cccc(Cl)c2Cl)C(=O)/C1=C/c1ccc2c(c1)OCO2	-
N=C1/C(=C\c2ccc(-c3cccc(C(=O)O)c3)o2)C(=O)N=C2SC(N3CCCCC3)=NN12	-3.8
N#CC1=C(N)Oc2cc(O)ccc2C1c1ccccc1 (configuration not stated)	-
O=C(c1ccc2c(c1)OCO2)c1cc2ccc(O)cc2oc1=O	-
COc1ccc(N(C(C)=O)S(=O)(=O)c2ccc(C)cc2)cc1	-
